Results filed as inconclusive are left out. Entries that show only a call come without a potency. Activity calls are given as the source filed them. Unless noted, calls follow the shape of the dose curve; as a rule, active = well fitted curve in the direction sought with a large enough effect in the repeat runs; inconclusive = weak or mixed curves; inactive = no such curve, though single readings can be large; an effect the other way counts as inactive or inconclusive.
Experiments:
[1] = qHTS RealTime-Glo MT Cell Viability Assay in HepG2 cells - 16 hour (AID 1224885); also: nearly all actives have a fitted effect of over 50% in size; also: potency is read from the fitted curve at half-maximal effect
Summary of the method: (§1)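 Luminescence read-out: viable HepG2 cells reduce a prosubstrate to a NanoLuc substrate, giving a signal proportional to live cell number. Reads taken at 0, 8, 16, 24, 32 and 40 h of compound exposure at 37 C.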

[2] = qHTS RealTime-Glo MT Cell Viability Assay in HEK293 cells - 24 hour (AID 1224886); also: nearly all actives have a fitted effect of over 50% in size; also: potency is read from the fitted curve at half-maximal effect
Summary of the method: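 Nonlytic real-time viability readout: viable cells convert prosubstrate to NanoLuc substrate, giving luminescence proportional to live cell number. HEK293, 600 cells/well, compound added after 5 h, continuous culture at 37 C.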

[3] = qHTS RealTime-Glo MT Cell Viability Assay in HepG2 cells - 0 hour (AID 1224889); also: nearly all actives have a fitted effect of over 50% in size
Summary of the method: as §1

[4] = A CellTox Green Cytotoxicity Assay to monitor cytotoxicity in HepG2 cells - 8 hour (AID 1224890); also: nearly all actives have a fitted effect of over 45% in size; also: potency is read from the fitted curve at half-maximal effect
Summary of the method: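 Read-out is fluorescence of a cyanine dye excluded from live cells that stains DNA of dead HepG2 cells, with signal proportional to cytotoxicity. Plates were read at 0, 8, 16, 24, 32 and 40 h after compound addition.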

[5] = qHTS assay to identify small molecule antagonists of the androgen receptor (AR) signaling pathway using the MDA cell line in the presence of 0.5 nM R1881 - cell viability counter screen (AID 1259242); also: nearly all actives have a fitted effect of over 45% in size; also: potency is read from the fitted curve at half-maximal effect
Summary of the method: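 Counter screen for cytotoxicity run in the same wells as the AR antagonist reporter screen: MDA-kb2 cells were treated 16 hr with test compounds and 0.5 nM R1881, then live-cell protease activity was measured by fluorescence.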

[6] = target: Androgen receptor (Homo sapiens) (UniProt P10275); assay: qHTS assay to identify small molecule antagonists of the androgen receptor (AR) signaling pathway using the MDA cell line in the presence of 0.5 nM R1881 (AID 1259243); also: nearly all actives have a fitted effect of over 50% in size; also: potency is read from the fitted curve at half-maximal effect
Summary of the method: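 Luciferase luminescence is the read-out: compounds are tested for suppressing 0.5 nM R1881-driven MMTV reporter activity in MDA-kb2 cells after 16 hr at 37C.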

[7] = qHTS assay to identify small molecule HDAC inhibitors (AID 1259364); also: nearly all actives have a fitted effect of over 45% in size; also: potency is read from the fitted curve at half-maximal effect
Summary of the method: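 Luminescence from a cell-permeant luminogenic class I/II HDAC substrate reports endogenous deacetylase activity in intact HCT-116 cells treated with compounds for 2 h.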

[8] = qHTS assay to identify small molecule HDAC inhibitors - cell viability counter screen (AID 1259365); also: nearly all actives have a fitted effect of over 50% in size; also: potency is read from the fitted curve at half-maximal effect
Summary of the method: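 Luminescence from CellTiter-Glo, developed 30min at room temperature, reports viability of wild-type HCT-116 cells treated 2hr with compounds at 37 C and 5% CO2 after overnight plating.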

[9] = qHTS assay to identify small molecule agonists of the sonic hedgehog signaling (Shh) pathway - cell viability counter screen (AID 1259366); also: nearly all actives have a fitted effect of over 50% in size; also: potency is read from the fitted curve at half-maximal effect
Summary of the method: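 Cytotoxicity counter screen run in the same wells as the Shh reporter assay. NIH/3T3 cells carrying a Gli1 response element–driven luciferase were treated with DMSO-dissolved compounds for 24hr, and live-cell protease activity was measured with CellTiter-Fluor.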

[10] = qHTS assay to identify small molecule agonists of the sonic hedgehog signaling (Shh) pathway (AID 1259368; calls by dose curve;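 also: NIH/3T3-derived 3T3Gli1-Luc cells carrying a stable Gli1-driven firefly luciferase reporter; series mostly up to about 92 µM; nearly all actives have a fitted effect of over 15% in size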)
Summary of the method: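 3T3Gli1-Luc (NIH/3T3 clone, stable Gli1-Luc); 4 hr pre-incubation, then cpd in DMSO 24 hr, 37 C/5% CO2; luciferase reagent 30 min RT; luminescence.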

[11] = qHTS assay to identify small molecule antagonists of the sonic hedgehog signaling (Shh) pathway (AID 1259369; calls by dose curve; also: nearly all actives have a fitted effect of over 45% in size; also: potency is read from the fitted curve at half-maximal effect)
Summary of the method: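 3T3Gli1-Luc, conditioned-medium-stimulated, 24hr cpd, 37C/5% CO2; Gli1-driven firefly Luc luminescence after 30min RT with luciferase reagent. Cells plated 4hr before cpd.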

[12] = qHTS assay to identify small molecule agonists of the androgen receptor (AR) signaling pathway in the presence of an antagonist - cell viability counter screen (AID 1259379); also: nearly all actives have a fitted effect of over 25% in size; also: potency is read from the fitted curve at half-maximal effect
Summary of the method: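 Cells: MDA-kb2 (MMTV-luc, AR and GR elements), 3,000/well, 5 hr settle. Added: nilutamide 3.0uM final, then compounds (15 conc.). Incubation: 16 hr, 37C, no CO2. Read-out: CellTiter-Fluor, 1 hr, fluorescence.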

[13] = qHTS RealTime-Glo MT Cell Viability Assay in HEK293 cells - 8 hour (AID 1224887); also: nearly all actives have a fitted effect of over 50% in size; also: potency is read from the fitted curve at half-maximal effect
Summary of the method: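 Cells were seeded together with NanoLuc luciferase and a prosubstrate that viable cells reduce to a luciferase substrate. After a 5 h incubation at 37 C/5% CO2, compounds were added and luminescence was measured repeatedly during 40 h of treatment.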

[14] = A CellTox Green Cytotoxicity Assay to monitor cytotoxicity in HEK293 cells - 16 hour (AID 1224888); also: nearly all actives have a fitted effect of over 35% in size; also: potency is read from the fitted curve at half-maximal effect
Summary of the method: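 Nonlytic real-time cytotoxicity: HEK293 + CellTox Green reagent plated, 5 h preincubation, pintool compound addition (23 nL in DMSO), 37 C for 40 h, fluorescence measured at successive time points.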

[15] = qHTS assay to identify small molecule antagonists of the estrogen receptor alpha (ER-alpha) signaling pathway using the BG1 cell line in the presence of 0.1 nM 17-beta-estradiol - cell viability counter screen (AID 1259241); also: nearly all actives have a fitted effect of over 40% in size; also: potency is read from the fitted curve at half-maximal effect
Summary of the method: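 VM7Luc4E2, 4,000 cells/well, phenol red-free medium + 10% charcoal-stripped FBS; 24 hr plating; cpd + 0.1 nM E2 final, 22 hr 37C/5% CO2; CellTiter-Fluor 30 min, fluorescence.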

[16] = target: Estrogen receptor (Homo sapiens) (UniProt P03372); assay: qHTS assay to identify small molecule antagonists of the estrogen receptor alpha (ER-alpha) signaling pathway using the BG1 cell line in the presence of 0.1 nM 17-beta-estradiol (AID 1259244); also: nearly all actives have a fitted effect of over 50% in size; also: potency is read from the fitted curve at half-maximal effect
Summary of the method: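 Cells: VM7Luc4E2, endogenous ER-alpha, 4x ERE-luc stable. Pre-culture 5 d, phenol red-free, charcoal-stripped FBS. Plated 24 h, compound + E2 0.1 nM final, 22 h 37C/5% CO2. Readout ONE-Glo luminescence.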

[17] = qHTS assay to identify small molecule antagonists of the sonic hedgehog signaling (Shh) pathway - cell viability counter screen (AID 1259367); also: nearly all actives have a fitted effect of over 55% in size; also: potency is read from the fitted curve at half-maximal effect
Summary of the method: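 Using CellTiter-Fluor, viability of Gli1-Luc reporter 3T3 cells is read by fluorescence in the wells used for the Shh luciferase assay. Treatment lasts 23 hr with conditioned medium, then reagent 1 hr at 37C.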

[18] = target: Estrogen receptor beta (Homo sapiens) (UniProt Q92731); assay: qHTS assay to identify small molecule antagonists of the estrogen receptor beta (ER-beta) signaling pathway (AID 1259378; active = well fitted inhibition curve with a large enough effect in the signal ratio in the repeat runs, not every such curve was filed as active; the % refers to the signal ratio; also: potency is read from the fitted curve at half-maximal effect)
Summary of the method: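 Antagonist mode: compounds added to beta-lactamase reporter HEK293T ER-beta-UAS cells stimulated with E2 (1nM final), 16 hr at 37C. LiveBLAzer B/G FRET substrate, 2 hours room temperature, fluorescence read-out.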

[19] = qHTS assay to identify small molecule phospholipidosis (PLD) inducers (AID 1259344; active = well fitted curve in the direction sought with a large enough effect; an effect the other way counts as inactive or inconclusive)
Summary of the method: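 Fluorescent phospholipid staining (LipidTOX Red) measured by automated microscopy in fixed HepG2 cells after 24 h treatment; nuclei counterstained with Hoechst 33342; amiodarone as reference inducer.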

[20] = target: Estrogen receptor beta (Homo sapiens) (UniProt Q92731); assay: qHTS assay to identify small molecule agonists of the estrogen receptor beta (ER-beta) signaling pathway (AID 1259377; active = well fitted activation curve with a large enough effect in the signal ratio in the repeat runs, not every such curve was filed as active; the % refers to the signal ratio)
Summary of the method: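 HEK293T ER-beta-UAS-bla; 2% charcoal-stripped FBS; cells pre-incubated 6 hr, compound 16 hr, 37C/5% CO2; LiveBLAzer B/G FRET substrate 2 h RT; fluorescence intensity read.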

Chain of Androgen receptor (Homo sapiens) (P10275 whole entry, looked up): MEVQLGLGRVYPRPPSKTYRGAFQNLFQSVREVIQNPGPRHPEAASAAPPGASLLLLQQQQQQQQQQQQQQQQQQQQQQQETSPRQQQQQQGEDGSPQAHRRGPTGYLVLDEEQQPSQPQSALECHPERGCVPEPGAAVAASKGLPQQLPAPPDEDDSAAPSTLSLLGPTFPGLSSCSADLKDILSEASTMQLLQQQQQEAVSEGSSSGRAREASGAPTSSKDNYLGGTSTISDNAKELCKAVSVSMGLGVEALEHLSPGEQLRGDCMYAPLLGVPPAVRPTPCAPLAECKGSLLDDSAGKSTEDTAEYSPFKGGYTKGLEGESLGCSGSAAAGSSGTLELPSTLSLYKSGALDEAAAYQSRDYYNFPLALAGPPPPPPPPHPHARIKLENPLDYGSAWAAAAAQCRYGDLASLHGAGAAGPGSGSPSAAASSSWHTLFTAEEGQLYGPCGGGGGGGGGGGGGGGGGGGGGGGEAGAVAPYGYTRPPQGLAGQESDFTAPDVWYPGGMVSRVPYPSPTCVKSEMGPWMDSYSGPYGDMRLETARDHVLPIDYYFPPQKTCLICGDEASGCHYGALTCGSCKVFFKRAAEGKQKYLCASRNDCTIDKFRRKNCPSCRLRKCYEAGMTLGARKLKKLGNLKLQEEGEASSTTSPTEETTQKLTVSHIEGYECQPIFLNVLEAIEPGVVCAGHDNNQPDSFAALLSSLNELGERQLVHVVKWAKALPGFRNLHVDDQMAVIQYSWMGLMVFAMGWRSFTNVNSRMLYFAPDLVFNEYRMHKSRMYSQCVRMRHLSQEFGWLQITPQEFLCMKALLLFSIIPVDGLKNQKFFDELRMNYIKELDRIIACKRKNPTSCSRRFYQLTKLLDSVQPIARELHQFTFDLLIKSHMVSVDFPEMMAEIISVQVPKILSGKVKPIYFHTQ
Chain of Estrogen receptor beta (Homo sapiens) (Q92731 whole entry, looked up): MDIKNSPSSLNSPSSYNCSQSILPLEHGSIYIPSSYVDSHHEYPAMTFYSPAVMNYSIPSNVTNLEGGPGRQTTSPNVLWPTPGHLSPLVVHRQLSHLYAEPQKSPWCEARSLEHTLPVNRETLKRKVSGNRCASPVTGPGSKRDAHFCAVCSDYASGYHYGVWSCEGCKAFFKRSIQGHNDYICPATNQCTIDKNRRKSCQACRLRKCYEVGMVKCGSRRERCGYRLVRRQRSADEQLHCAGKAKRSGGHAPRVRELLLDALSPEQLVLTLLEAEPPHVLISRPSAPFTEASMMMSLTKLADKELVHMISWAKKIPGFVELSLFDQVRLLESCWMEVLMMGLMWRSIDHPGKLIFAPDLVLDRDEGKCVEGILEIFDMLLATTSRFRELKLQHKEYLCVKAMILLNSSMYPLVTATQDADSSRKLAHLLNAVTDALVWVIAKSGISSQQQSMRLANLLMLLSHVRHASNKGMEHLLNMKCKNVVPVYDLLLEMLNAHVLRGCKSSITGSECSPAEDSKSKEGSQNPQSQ
Chain of Estrogen receptor (Homo sapiens) (P03372 whole entry, looked up): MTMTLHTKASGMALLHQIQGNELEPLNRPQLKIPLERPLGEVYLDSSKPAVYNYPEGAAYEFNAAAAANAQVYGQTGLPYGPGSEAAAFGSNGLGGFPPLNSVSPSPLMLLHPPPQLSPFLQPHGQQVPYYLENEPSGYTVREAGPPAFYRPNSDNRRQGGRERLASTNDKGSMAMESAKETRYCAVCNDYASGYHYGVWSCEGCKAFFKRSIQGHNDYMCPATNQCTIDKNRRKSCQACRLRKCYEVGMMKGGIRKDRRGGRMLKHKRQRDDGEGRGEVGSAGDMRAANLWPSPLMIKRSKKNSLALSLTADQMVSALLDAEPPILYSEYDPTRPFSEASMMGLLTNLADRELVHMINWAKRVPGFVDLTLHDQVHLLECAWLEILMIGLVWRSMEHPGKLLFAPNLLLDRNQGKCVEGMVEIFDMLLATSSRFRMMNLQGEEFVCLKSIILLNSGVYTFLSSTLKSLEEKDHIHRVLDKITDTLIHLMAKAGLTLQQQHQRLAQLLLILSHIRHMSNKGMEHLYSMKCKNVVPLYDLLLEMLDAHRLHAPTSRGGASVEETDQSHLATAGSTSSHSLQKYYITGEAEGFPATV

Row | Structure (SMILES) | Potency [1] | Potency [2] | Potency [3] | Potency [4] | Potency [5] | Potency [6] | Potency [7] | Potency [8] | Potency [9] | Potency [10] | Potency [11] | Potency [12] | Potency [13] | Potency [14] | Potency [15] | Potency [16] | Potency [17] | Potency [18] | Potency [19] | outcome [20]
1 | CC(C)(C)c1ccc(OC2CCCCC2O)cc1 (centres undefined) | inactive | 54.9 µM (active) | inactive | inactive | inactive | 61.1 µM (active) | inactive | inactive | inactive | inactive | 38.6 µM (active) | inactive |  |  |  |  |  |  |  | 
2 | CCN(CC)c1ccc2c(c1)Oc1cc(N(CC)CC)ccc1C21OC(=O)c2ccccc21 | inactive |  | inactive | 23.9 µM (active) | 10.6 µM (active) |  |  |  | 3.76 µM (active) |  |  |  | inactive | 21.3 µM (active) | 5.96 µM (active) | inactive | 3.35 µM (active) |  |  | 
3 | Cc1ccc(Cl)c(N)c1Cl | inactive | inactive | inactive | inactive | inactive |  | inactive | inactive |  | inactive | 21.7 µM (active) | inactive | inactive | inactive |  |  | 61.1 µM (active) | inactive |  | 
4 | Cc1ccc(N=Nc2c(O)ccc3ccccc23)c(C)c1 | inactive | inactive | inactive | inactive |  | inactive | inactive |  |  |  | inactive |  |  | inactive |  | inactive |  |  |  | 
5 | CCC(C)(C)c1ccc(CC(C)CN2C[C@@H](C)O[C@@H](C)C2)cc1 (some centres undefined) | inactive | inactive | inactive |  | inactive |  | inactive | inactive | inactive | inactive |  | inactive | inactive | 23.9 µM (active) | inactive | inactive | inactive |  | inactive | 
6 | O=C(Nc1ccc([N+](=O)[O-])cc1)Nc1ccc([N+](=O)[O-])cc1 (tested in a mixture with another compound) | inactive |  | inactive | inactive | inactive |  | inactive | inactive | inactive |  |  | inactive | inactive | inactive | inactive |  | inactive | inactive |  | inactive
7 | CCN(CC)c1ccc(N=Nc2ccccc2)cc1 | inactive | 49 µM (active) | inactive | inactive |  | inactive | 27.3 µM (active) | inactive | 30.6 µM (active) |  |  | 27.3 µM (active) | 43.6 µM (active) | inactive |  | inactive | 34.4 µM (active) | inactive |  | 
8 | C=C1CC[C@H]2O[C@]2(C)CC[C@@H]2[C@@H]1CC2(C)C | inactive |  | inactive | inactive | inactive | inactive | inactive | inactive | inactive | inactive | inactive |  | 49 µM (active) | inactive | inactive | inactive | inactive | inactive |  | inactive
9 | CN(C[C@@H](CC[N+]12CCC(C3CCCCC3)(CC1)CC2)c1ccc(Cl)c(Cl)c1)C(=O)c1cc(C(F)(F)F)cc(C(F)(F)F)c1 | 21.9 µM (active) | 3.09 µM (active) |  | 38.9 µM (active) |  | 68.6 µM (active) | inactive | 12.2 µM (active) |  | inactive | inactive | 68.6 µM (active) | 3.47 µM (active) | 24.5 µM (active) | 54.5 µM (active) |  | inactive |  |  | 
10 | CC(=O)[C@]1(O)Cc2c(O)c3c(c(O)c2[C@@H](O[C@H]2C[C@H](N)[C@H](O)[C@H](C)O2)C1)C(=O)c1ccccc1C3=O | 12 µM (active) | 0.12 µM (active) | inactive | 23.9 µM (active) |  | 0.531 µM (active) | inactive | inactive | 0.944 µM (active) | inactive | 0.0133 µM (active) | 9.44 µM (active) |  | inactive |  | inactive | 1.19 µM (active) |  |  | 
11 | CCCCCc1ccc(O)cc1 | inactive |  | inactive |  | inactive |  |  | inactive |  | inactive |  | inactive | 21.9 µM (active) | 38.9 µM (active) | inactive | inactive |  | inactive |  | 
12 | O=C1C=CC(=O)N1c1cccc(N2C(=O)C=CC2=O)c1 | 15.5 µM (active) | 11 µM (active) | inactive | 17.4 µM (active) | 61.1 µM (active) | 61.1 µM (active) |  |  | 8.63 µM (active) |  | 1.72 µM (active) |  | 19.5 µM (active) |  | 68.6 µM (active) | 61.1 µM (active) | 7.7 µM (active) | 61.1 µM (active) |  | 
13 | O[Si](c1ccccc1)(c1ccccc1)c1ccccc1 | inactive |  | inactive | inactive | inactive | 30.6 µM (active) | inactive | inactive |  | inactive | 12.2 µM (active) | inactive |  | inactive | inactive | inactive |  |  |  | 
14 | c1ccc(-c2ccccc2-c2ccccc2)cc1 | inactive | inactive | inactive | inactive | inactive |  |  | inactive |  | inactive | 15.4 µM (active) | inactive | inactive | inactive |  |  | 43.3 µM (active) |  |  | 
15 | CCCCCN=C(N)N/N=C/c1c[nH]c2ccc(OC)cc12 | 7.56 µM (active) | 4.77 µM (active) |  | 10.7 µM (active) | 13.3 µM (active) |  | inactive |  | 8.41 µM (active) |  | 1.68 µM (active) | 13.3 µM (active) | 8.49 µM (active) | 7.56 µM (active) | 29.8 µM (active) |  | 13.3 µM (active) |  | inactive | 

Reference: PubChem BioAssay (Tox21)
